Assay results from PubChem BioAssay (EPA / NIEHS).
Activity calls are given as the source filed them. The calls were made as follows: active = hit-call score of the fitted dose curve at least 0.9, where 1 is the maximum; inactive = score below 0.9.

How the values were obtained:
[1] = read-out: Matrix Metallopeptidase 1 (MMP1), MMP1 (gene 4312); test: BSK_hDFCGF_MMP1: BioMAP Diversity Plus: hDFCGF Assay for Matrix Metallopeptidase 1 (MMP1) Biomarker Activity (AID 2283064); details: primary human foreskin fibroblasts; actives raise or lower the signal
Method in brief: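 ELISA read-out of MMP1 from human foreskin fibroblasts (primary skin cells), 24 h post-dose. Gain or loss of signal was fitted bidirectionally versus DMSO negative control; cytotoxicity was checked by SRB in parallel cultures.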

[2] = read-out: Vascular cell adhesion molecule 1 (VCAM1), VCAM1 (gene 7412); test: BSK_hDFCGF_VCAM1: BioMAP Diversity Plus: hDFCGF Assay for Vascular cell adhesion molecule 1 (VCAM1) Biomarker Activity (AID 2283065); details: primary human foreskin fibroblasts; actives raise or lower the signal;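 as to AC50: VCAM-1 protein level quantified by ELISA after 24 h chemical exposure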
Method in brief: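 ELISA readout of VCAM-1 on human dermal fibroblast primary cultures, 24 h after chemical exposure. Gain or loss of signal fitted in both directions against DMSO baseline.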

[3] = read-out: Plasminogen activator inhibitor-1 (PAI1), SERPINE1 (gene 5054); test: BSK_hDFCGF_PAI1: BioMAP Diversity Plus: hDFCGF Assay for Plasminogen activator inhibitor-1 (PAI1) Biomarker Activity (AID 2283066); details: primary human foreskin fibroblasts; actives raise or lower the signal
Method in brief: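 Human skin fibroblast cultures receive chemical for 24 h before PAI-1 is measured by ELISA; signal changes are fitted bidirectionally against DMSO-treated wells.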

[4] = read-out: Intercellular Adhesion Molecule 1 (ICAM1), ICAM1 (gene 3383); test: BSK_KF3CT_ICAM1: BioMAP Diversity Plus: KF3CT Assay for Intercellular Adhesion Molecule 1 (ICAM1) Biomarker Activity (AID 2283067); details: primary human keratinocytes with fibroblasts; actives raise or lower the signal
Method in brief: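 Cell-surface ICAM-1 was measured by ELISA 24 h after dosing primary human skin keratinocytes co-cultured with fibroblasts. Parallel SRB staining tracked overt cytotoxicity. Gain or loss of signal was fitted relative to DMSO.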

[5] = read-out: Interferon-gamma inducible Protein 10 (IP10), CXCL10 (gene 3627); test: BSK_KF3CT_IP10: BioMAP Diversity Plus: KF3CT Assay for Interferon-gamma inducible Protein 10 (IP10) Biomarker Activity (AID 2283068); details: primary human keratinocytes with fibroblasts; actives raise or lower the signal
Method in brief: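 Signal is secreted/surface IP-10 by ELISA in a human primary skin co-culture of keratinocytes and foreskin fibroblasts, taken 24 h post-dosing; DMSO served as negative control.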

[6] = BSK_KF3CT_SRB: Viability Assessment in the BioMAP Diversity Plus: KF3CT Assay (AID 2283069); details: primary human keratinocytes with fibroblasts;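 also: total protein by sulforhodamine B staining as a cytotoxicity measure; read 24 h after compound addition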
Method in brief: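 SRB read-out at 560 nm (0.1% stain, TCA-fixed cells) gauges overt cytotoxicity in a human skin keratinocyte–fibroblast co-culture 24 h post-dosing. Signal change was fitted bidirectionally relative to DMSO control.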

[7] = read-out: Interleukin-1 alpha (IL1a), IL1A (gene 3552); test: BSK_KF3CT_IL1a: BioMAP Diversity Plus: KF3CT Assay for Interleukin-1 alpha (IL1a) Biomarker Activity (AID 2283070); details: primary human keratinocytes with fibroblasts; actives raise or lower the signal
Method in brief: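 Primary skin co-culture (keratinocytes, foreskin fibroblasts), 24 h exposure; ELISA for IL-1a; bidirectional curve fit vs DMSO.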

[8] = read-out: TIMP metallopeptidase inhibitor 2 (TIMP2), TIMP2 (gene 7077); test: BSK_KF3CT_TIMP2: BioMAP Diversity Plus: KF3CT Assay for TIMP metallopeptidase inhibitor 2 (TIMP2) Biomarker Activity (AID 2283071); details: primary human keratinocytes with fibroblasts; actives raise or lower the signal
Method in brief: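 Measurements come from ELISA detection of TIMP-2 at 24 hours in a dosed human keratinocyte and foreskin fibroblast co-culture. DMSO serves as negative control and baseline.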

[9] = read-out: C-C motif chemokine 2 (Homo sapiens) (UniProt P13500); test: BSK_KF3CT_MCP1: BioMAP Diversity Plus: KF3CT Assay for Monocyte Chemoattractant Protein 1 (MCP1/CCL2) Biomarker Activity (AID 2283073); details: primary human keratinocytes with fibroblasts; actives raise or lower the signal
Method in brief: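 ELISA read-out of MCP-1, 24 h post-dose, in primary human skin keratinocytes co-cultured with fibroblasts. Parallel SRB staining monitors cytotoxicity; changes fitted both directions relative to DMSO.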

[10] = read-out: Matrix Metallopeptidase 9 (MMP9), MMP9 (gene 4318); test: BSK_KF3CT_MMP9: BioMAP Diversity Plus: KF3CT Assay for Matrix Metallopeptidase 9 (MMP9) Biomarker Activity (AID 2283074); details: primary human keratinocytes with fibroblasts; actives raise or lower the signal;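 as to AC50: MMP9 protein level quantified by ELISA in the co-culture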
Method in brief: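 ELISA read-out of MMP-9 at 24 h post-dosing in a co-culture of human skin keratinocytes and foreskin fibroblasts. Gain or loss of signal was fitted in both directions against DMSO.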

[11] = read-out: urokinase plasminogen activator (uPA), PLAU (gene 5328); test: BSK_KF3CT_uPA: BioMAP Diversity Plus: KF3CT Assay for urokinase plasminogen activator (uPA) Biomarker Activity (AID 2283075); details: primary human keratinocytes with fibroblasts; actives raise or lower the signal
Method in brief: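 Skin co-culture (keratinocytes + foreskin fibroblasts), human primary; 24 h post-dose; uPA by ELISA; gain/loss fit vs DMSO baseline.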

CD40, CD40 (gene 958) = test: BSK_LPS_CD40: BioMAP Diversity Plus: LPS Assay for CD40 Biomarker Activity (AID 2283076); details: primary human HUVEC with PBMC; actives raise or lower the signal
Method in brief: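 In the LPS system of human endothelial cells with peripheral blood mononuclear cells, CD40 levels were read by ELISA 24 h post-treatment. Signal changes in either direction were fitted against the DMSO baseline, with parallel SRB protein staining.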

[12] = read-out: E-selectin (Homo sapiens) (UniProt P16581); test: BSK_LPS_Eselectin: BioMAP Diversity Plus: LPS Assay for Eselectin Biomarker Activity (AID 2283077); details: primary human HUVEC with PBMC; actives raise or lower the signal
Method in brief: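 E-selectin ELISA on LPS-stimulated endothelial cell/PBMC co-cultures, read 24 h post-treatment; gains and losses fitted against DMSO. Parallel SRB staining (0.1% SRB after 10% TCA fixation, 560 nm) flags overt cytotoxicity.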

[13] = read-out: Interleukin-8 (IL8), CXCL8 (gene 3576); test: BSK_LPS_IL8: BioMAP Diversity Plus: LPS Assay for Interleukin-8 (IL8) Biomarker Activity (AID 2283078); details: primary human HUVEC with PBMC; actives raise or lower the signal
Method in brief: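 ELISA read-out of IL-8 after 24 h chemical treatment of LPS-activated endothelial/PBMC human primary co-cultures. Changes either up or down relative to DMSO; overt cytotoxicity checked by sulforhodamine B staining in parallel wells.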

[14] = BSK_LPS_SRB: Viability Assessment in the BioMAP Diversity Plus: LPS Assay (AID 2283079); details: primary human HUVEC with PBMC;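 also: total protein by sulforhodamine B absorbance as a cytotoxicity measure; measured one day after compound addition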
Method in brief: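 SRB viability endpoint: cells fixed with 10% TCA, stained with 0.1% SRB, read at 560 nm, 24 h post-dose. HUVEC/PBMC co-culture; signal change in either direction scored relative to DMSO.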

[15] = read-out: Interleukin-1 alpha (IL1a), IL1A (gene 3552); test: BSK_LPS_IL1a: BioMAP Diversity Plus: LPS Assay for Interleukin-1 alpha (IL1a) Biomarker Activity (AID 2283080); details: primary human HUVEC with PBMC; actives raise or lower the signal
Method in brief: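 Readout is IL-1a level by ELISA, 24 h post-dose, fitted as gain or loss relative to DMSO. System: LPS-activated human primary co-culture of vascular endothelium and peripheral blood mononuclear cells, with parallel SRB total-protein cytotoxicity.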

[16] = read-out: Monocyte Chemoattractant Protein-1 (MCP1), CCL2 (gene 6347); test: BSK_LPS_MCP1: BioMAP Diversity Plus: LPS Assay for Monocyte Chemoattractant Protein-1 (MCP1) Biomarker Activity (AID 2283081); details: primary human HUVEC with PBMC; actives raise or lower the signal;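 as to AC50: secreted MCP-1 protein quantified by ELISA in culture supernatant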
Method in brief: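 Secreted MCP-1 read by ELISA at 24 h post-dosing in an LPS-activated co-culture of endothelial cells with peripheral blood mononuclear cells. Fits run in both directions, DMSO as baseline; parallel SRB staining tracks overt cytotoxicity.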

[17] = BSK_LPS_PGE2: BioMAP Diversity Plus: LPS Assay for Prostaglandin E2 (PGE2) Biomarker Activity (AID 2283082); details: primary human HUVEC with PBMC; actives raise or lower the signal;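 as to AC50: secreted prostaglandin E2 measured by ELISA in LPS-stimulated co-culture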
Method in brief: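 Primary human endothelial cells and blood mononuclear cells, co-cultured with LPS, receive test chemical; PGE2 ELISA follows at 24 h, with SRB-stained parallel cultures flagging cytotoxicity.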

[18] = read-out: Macrophage colony-stimulating factor (MCSF), CSF1 (gene 1435); test: BSK_LPS_MCSF: BioMAP Diversity Plus: LPS Assay for Macrophage colony-stimulating factor (MCSF) Biomarker Activity (AID 2283083); details: primary human HUVEC with PBMC; actives raise or lower the signal
Method in brief: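 Bidirectional fitting against DMSO was applied to M-CSF levels read by ELISA at 24 h post-dose. The system pairs human umbilical vein endothelium with peripheral blood mononuclear cells; parallel SRB staining tracked cytotoxicity.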

[19] = read-out: Transforming growth factor beta 1 (TGFb1), TGFB1 (gene 7040); test: BSK_KF3CT_TGFb1: BioMAP Diversity Plus: KF3CT Assay for Transforming growth factor beta 1 (TGFb1) Biomarker Activity (AID 2283072); details: primary human keratinocytes with fibroblasts; actives raise or lower the signal
Method in brief: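 TGF-b1 ELISA on a 24 h dosed co-culture of human keratinocytes and foreskin fibroblasts; cytotoxicity tracked in parallel cultures by SRB staining.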

Measured: AC50

Sequence of E-selectin (Homo sapiens) (P16581 whole entry, looked up): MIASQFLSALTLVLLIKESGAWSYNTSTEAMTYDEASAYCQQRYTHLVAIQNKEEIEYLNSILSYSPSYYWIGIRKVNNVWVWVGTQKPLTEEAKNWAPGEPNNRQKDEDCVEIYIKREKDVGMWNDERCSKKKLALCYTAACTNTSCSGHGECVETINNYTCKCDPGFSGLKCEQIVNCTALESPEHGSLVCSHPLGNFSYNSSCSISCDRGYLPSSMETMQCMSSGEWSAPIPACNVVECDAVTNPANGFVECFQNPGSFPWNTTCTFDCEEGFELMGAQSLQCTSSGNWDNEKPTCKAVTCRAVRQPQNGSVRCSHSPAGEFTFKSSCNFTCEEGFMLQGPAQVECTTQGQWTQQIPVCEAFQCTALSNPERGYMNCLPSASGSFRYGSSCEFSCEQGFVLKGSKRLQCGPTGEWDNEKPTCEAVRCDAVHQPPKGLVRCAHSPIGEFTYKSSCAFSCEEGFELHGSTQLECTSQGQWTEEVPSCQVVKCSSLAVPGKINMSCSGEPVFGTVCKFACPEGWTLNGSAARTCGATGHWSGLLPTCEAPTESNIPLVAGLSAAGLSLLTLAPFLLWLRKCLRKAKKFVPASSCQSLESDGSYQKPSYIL

Cc1ccccc1OP(=O)(Oc1ccccc1)Oc1ccccc1
inactive: [3] | [4] | [5] | [6] | [9] | [11] | [13] | [17]
active: [1] 27.4 µM | [2] 5.06 µM | [7] 20 µM | [8] 14.4 µM | [10] 8.99 µM | CD40, CD40 (gene 958) 15.7 µM | [12] 29.2 µM | [14] 20 µM | [15] 28.1 µM | [16] 20 µM | [18] 20 µM

Cc1cc(Cl)ccc1N
not listed: [10] | [19]
inactive: all other assays above

OC(Cc1ccccc1Cl)(Cn1[nH]cnc1=S)C1(Cl)CC1 (configuration not stated)
active: [2] 17.8 µM | [8] 11.1 µM | CD40, CD40 (gene 958) 20 µM | [16] 24.6 µM | [17] 11.1 µM
not listed: [10] | [19]
inactive: all other assays above

CCOP(=S)(OCC)OP(=S)(OCC)OCC
active: [2] 30.4 µM | [8] 20 µM
not listed: [19]
inactive: all other assays above

Cc1cc(C(C)(C)c2ccc(O)c(C)c2)ccc1O
active: [8] 12.2 µM | [19] 10 µM | [10] 15.2 µM | CD40, CD40 (gene 958) 14.3 µM | [14] 12.5 µM | [17] 4.51 µM | [18] 15.1 µM
inactive: all other assays above

CC(C)(COCC1CO1)COCC1CO1 (configuration not stated)
not listed: [10] | [19]
inactive: all other assays above
